For 36 compounds, z-score results are on record in PubChem BioAssay.
Note: test concentration not given here.

A short description of the first test: JC-1 mitochondrial signal, unstimulated myeloma cells – cell-based, JC-1 fluorescence, RPMI8226, 24 h, 100 nL compound, profiling panel (AID 1169). The note with it: JC-1 mitochondrial potential fluorescence, higher = more signal.
As for `O=C1[C@H]2[C@H]3[C@H](O)[C@H](O)CC(=NO[C@@H]4O[C@H](CO)[C@@H](O)[C@H](O)[C@H]4O)[C@H]3CC[C@H]2C(=O)N1c1ccc(F)cc1F`, the z-score was -0.177.

The compound `COC(=O)[C@@H]1CC[C@H](C)[C@@H](c2ccc(C)cc2)N1C(=O)c1ccc(C=NOC[C@H]2O[C@H](c3ccccc3)C=C[C@@H]2Oc2ccc(OC)cc2)cc1` yielded a z-score of 0.833.

In turn, `COC(=O)CC=C[C@@H](C)[C@@H](C=NOC[C@@H](O)COCc1ccco1)OC` showed a z-score of 0.501.

In turn, `CC(C)(C)N1C(=O)[C@H]2[C@H]3[C@H](O)[C@H](O)CC(=NOC[C@@H](O)COCc4ccco4)[C@@H]3CC[C@H]2C1=O` gave a z-score of 0.431.

In the case of `C#CCCCON=C1C[C@@H](O)[C@@H](O)[C@@H]2[C@@H]3C(=O)N(C[C@@H]4CCCO4)C(=O)[C@@H]3CC[C@H]12`, the z-score came to 0.489.

As to `CCOC(=O)[C@H](CC(C)C)NC(=O)CCC1CC(OC(=O)NCCc2ccc(F)cc2)CC2(CCCC(COC(=O)NCCOC)O2)O1` (some centres undefined), the z-score worked out at 0.64.

`CCOC(=O)[C@H](Cc1ccccc1)NC(=O)CCC1CC(OC(=O)NCCc2ccc(F)cc2)CC2(CCCC(COC(=O)NCCC(C)C)O2)O1` (some centres undefined) gave a z-score of -0.353.

`CC(C)=CCCC(C)=CCON=C1C[C@@H](O)[C@@H](O)[C@@H]2[C@@H]3C(=O)N(C4CCCCC4)C(=O)[C@@H]3CC[C@H]12` showed a z-score of -0.467.

The nature of the next test: JC-1 mitochondrial signal, unstimulated MM1S myeloma – cell-based, JC-1 fluorescence, 24 h, 100 nL compound, profiling panel (AID 1170). The note with it: MM1S mitochondrial potential, higher = more signal.
In the case of `CO[C@H]1COC(=O)CC=C[C@H](C)[C@H](OC)COC(=O)[C@@H](C)NC(=O)CC=C[C@@H]1C`, the z-score was -0.248.

`CCOC(=O)[C@H](Cc1ccccc1)NC(=O)CCC1CC(OC(=O)NCCc2ccc(F)cc2)CC2(CCCC(COC(=O)NCc3cccc(C(F)(F)F)c3)O2)O1` (some centres undefined) returned a z-score of 0.464.

Compound `CCOC(=O)NN=C1C[C@@H](O)[C@@H](O)[C@@H]2[C@@H]3C(=O)N(c4ccc(F)cc4F)C(=O)[C@@H]3CC[C@H]12` displayed a z-score of -0.354.

Compound `C[C@]12CCC3c4ccc(OCC5CO5)cc4CCC3C1CC[C@@H]2O` (some centres undefined) displayed a z-score of -0.046.

For `CCOC(=O)CCN1C(=O)[C@H]2[C@H]3[C@H](O)[C@H](O)CC(=NOCC=C(C)CCC=C(C)C)[C@@H]3CC[C@H]2C1=O`, the z-score was -0.251.

Compound `CCOC(=O)[C@H](Cc1ccccc1)NC(=O)CCC1CC(OC(=O)NCc2cccc3ccccc23)CC2(CCCC(COC(=O)NCCOc3ccccc3)O2)O1` (some centres undefined) had a z-score of -0.883.

As to `CCOC(=O)[C@H](Cc1ccccc1)NC(=O)CCC1CC(OC(=O)NCc2ccc3c(c2)OCO3)CC2(CCCC(COC(=O)NCCc3ccc(Cl)cc3)O2)O1` (some centres undefined), the z-score was -1.27.

`O=C(NN=C1C[C@@H](O)[C@@H](O)[C@@H]2[C@@H]3C(=O)N(Cc4ccccc4)C(=O)[C@@H]3CC[C@H]12)OCc1ccccc1` had a z-score of -0.427.

In the case of `C[C@@H]1CC[C@H]2C(=O)O[C@@H](CN=[N+]=[N-])CN2[C@H]1c1ccc(Br)cc1`, the z-score is -1.33.

`COC(=O)CC=C[C@@H](C)[C@@H](C=NOC[C@@H](O)[C@H]1O[C@@H]2OC(C)(C)O[C@@H]2[C@H]1O)OC` yielded a z-score of 0.781.

`CC(CCN1CCCc2nc(C)c(C)cc21)=NO[C@H](C)c1cn([C@@H]2COC[C@H]2O)nn1` showed a z-score of -0.825.

On to `CC(C)(C)N1C(=O)[C@H]2[C@H]3[C@H](O)[C@H](O)CC(=NNC(=O)OCc4ccccc4)[C@@H]3CC[C@H]2C1=O`, for which the z-score was -0.368.

Consider `COc1cccc([C@H]2Oc3ccc(OC)cc3C(=NO[C@@H](C)c3cc(-c4c(C)cc(C)cc4C)no3)[C@@H]2O)c1`, for which the z-score amounted to 0.463.

For `O=C1C2=CC[C@H]3C(=O)N(C[C@@H]4CCCO4)C(=O)[C@H]3[C@H]2[C@H](O)[C@@H]2O[C@H]12`, the z-score was -3.04.

For the compound `CCOC(=O)[C@H](Cc1ccccc1)NC(=O)CCC1CC(OC(=O)NCc2cccc3ccccc23)CC2(CCCC(COC(=O)NCCc3ccc(Cl)cc3)O2)O1` (some centres undefined), the z-score was -0.401.

Consider `COC(=O)[C@H](C)NC(=O)CCC1CC(OC(=O)NCc2cccc3ccccc23)CC2(CCCC(COC(=O)NCc3cccc(C(F)(F)F)c3)O2)O1` (some centres undefined), for which the z-score was -0.905.

Turning to `COC(=O)[C@H](C)NC(=O)CCC1CC(OC(=O)NCc2cccc3ccccc23)CC2(CCCC(COC(=O)NCCOc3ccccc3)O2)O1` (some centres undefined), the z-score was -0.463.

Compound `CCOC(=O)CCN1C(=O)[C@H]2[C@H]3[C@H](O)[C@H](O)CC(=O)[C@@H]3CC[C@H]2C1=O` returned a z-score of 0.325.

In turn, `C#CCCCON=C1[C@H]2CCn3c(=O)n(Cc4cc5c(cc4Cl)OCO5)c(=O)n3[C@H]2[C@H](O)[C@@H]2O[C@H]12` had a z-score of 0.00911.

On to `COC(=O)[C@H](C)NC(=O)CCC1CC(OC(=O)NCCc2ccc(F)cc2)CC2(CCCC(COC(=O)NCCc3ccccc3OC)O2)O1` (some centres undefined), for which the z-score was -0.876.

`CCOC(=O)[C@H](Cc1ccccc1)NC(=O)CCC1CC(OC(=O)NCc2ccc3c(c2)OCO3)CC2(CCCC(COC(=O)NCCOc3ccccc3)O2)O1` (some centres undefined) gave a z-score of -1.17.

Regarding `CCOC(=O)CCN1C(=O)[C@H]2[C@H]3[C@H](O)[C@H](O)CC(=NNC(=O)OCC)[C@H]3CC[C@H]2C1=O`, the z-score turned out to be 0.0724.

Compound `CCN1C(=O)[C@H]2[C@H]3[C@H](O)[C@H](O)CC(=NOCC[C@@H]4C=C[C@H](OC(C)=O)[C@@H](COC(C)=O)O4)[C@@H]3CC[C@H]2C1=O` displayed a z-score of -0.306.

Compound `O=C1C2=CC[C@H]3C(=O)N(c4ccc(F)cc4F)C(=O)[C@H]3[C@H]2[C@H](O)[C@@H]2O[C@H]12` returned a z-score of 0.556.

`COc1ccc(O[C@H]2C=C[C@@H](c3ccccc3)O[C@@H]2COC(=O)CCC(C)=NOC[C@@H](O)COCc2ccco2)cc1` displayed a z-score of -1.12.

On to `O=C1C[C@@H](O)[C@@H](O)[C@@H]2[C@@H]3C(=O)N(C4CCCCC4)C(=O)[C@@H]3CC[C@@H]12`, for which the z-score was -0.377.

In turn, `CC(CCC(=O)OC[C@H]1O[C@H](C#Cc2ccccc2)C=C[C@@H]1Oc1ccc(C)cc1)=NOC[C@@H](C)[C@H](OCc1ccccc1)C(C)C` displayed a z-score of -0.327.

As to `CC(C)CON=C1C[C@@H](O)[C@@H](O)[C@@H]2[C@@H]3C(=O)N([C@@H](C)c4ccccc4)C(=O)[C@@H]3CC[C@@H]12`, the z-score is -0.389.

Compound `O=C1[C@H]2[C@H]3[C@H](O)[C@H](O)CC(=NO[C@@H]4O[C@H](CO)[C@@H](O)[C@H](O)[C@H]4O)[C@H]3CC[C@H]2C(=O)N1c1ccc(F)cc1F` gave a z-score of -0.709.

The compound `COC(=O)[C@@H]1CC[C@H](C)[C@@H](c2ccc(C)cc2)N1C(=O)c1ccc(C=NOC[C@H]2O[C@H](c3ccccc3)C=C[C@@H]2Oc2ccc(OC)cc2)cc1` yielded a z-score of 0.0359.

Regarding `COC(=O)CC=C[C@@H](C)[C@@H](C=NOC[C@@H](O)COCc1ccco1)OC`, the z-score was -0.281.

In turn, `CC(C)(C)N1C(=O)[C@H]2[C@H]3[C@H](O)[C@H](O)CC(=NOC[C@@H](O)COCc4ccco4)[C@@H]3CC[C@H]2C1=O` showed a z-score of 0.325.

For `C#CCCCON=C1C[C@@H](O)[C@@H](O)[C@@H]2[C@@H]3C(=O)N(C[C@@H]4CCCO4)C(=O)[C@@H]3CC[C@H]12`, the z-score is -0.149.

`CCOC(=O)[C@H](CC(C)C)NC(=O)CCC1CC(OC(=O)NCCc2ccc(F)cc2)CC2(CCCC(COC(=O)NCCOC)O2)O1` (some centres undefined): the z-score was determined as 0.441.

Turning to `CCOC(=O)[C@H](Cc1ccccc1)NC(=O)CCC1CC(OC(=O)NCCc2ccc(F)cc2)CC2(CCCC(COC(=O)NCCC(C)C)O2)O1` (some centres undefined), the z-score is -0.941.

The compound `CC(C)=CCCC(C)=CCON=C1C[C@@H](O)[C@@H](O)[C@@H]2[C@@H]3C(=O)N(C4CCCCC4)C(=O)[C@@H]3CC[C@H]12` had a z-score of -1.4.
